a7 integrin act: activates integrin-mediated alleviation for muscular dystrophy | alpha7betagal myoblasts, beta-gal FDG fluorescence, 48 h | Potency, µM (doses to about 38.3 µM), hits mostly activators | 350,000 tested, 0.064% active | AID 624291; active means well fitted activation curve with a large enough effect; inconclusive means small, poorly fitted or top-dose-only effect; inactive means no such curve, though single readings can be large or run the other way; further: nearly all actives have a fitted effect of over 60% in size
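alpha7betagal+/- myoblasts (passage 13, 250/well) treated 48 h at 37C with compounds at 1:260 dilution of DMSO stock. Lysed, then beta-galactosidase activity read as FDG fluorescence (ex 480/em 540) after 30 min, with pre-read for autofluorescence.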
D3 antag: antagonists of human D3 dopamine receptor. D3R cells, DiscoveRx beta-arrestin luminescence, antagonist mode; stronger effect = lower value. max response, negative = inhibition, %. AID 652054. 360,000 tested, 2.5% active. P35462; in the data active means max response below about -50%; inconclusive means no clear call, values can overlap the other calls
Target sequence (P35462 whole entry, looked up): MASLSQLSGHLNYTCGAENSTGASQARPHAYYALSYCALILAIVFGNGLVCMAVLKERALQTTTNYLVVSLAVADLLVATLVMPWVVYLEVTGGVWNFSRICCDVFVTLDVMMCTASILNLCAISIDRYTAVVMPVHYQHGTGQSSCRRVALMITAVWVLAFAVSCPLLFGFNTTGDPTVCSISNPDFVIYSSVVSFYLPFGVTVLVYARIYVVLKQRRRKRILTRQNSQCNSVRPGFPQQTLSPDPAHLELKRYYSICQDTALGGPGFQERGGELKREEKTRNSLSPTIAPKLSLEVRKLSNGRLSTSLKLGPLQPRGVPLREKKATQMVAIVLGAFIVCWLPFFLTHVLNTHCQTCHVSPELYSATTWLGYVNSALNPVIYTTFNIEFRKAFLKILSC
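Cells expressing the human receptor were seeded at 1500 cells/well, incubated overnight at 37 degrees C in 5% CO2, then exposed to library compounds with dopamine controls for 90 minutes at 37 degrees C before luminescent detection.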
DRD3 agonist: activates the human D3 dopamine receptor; P35462; D3R DiscoveRx beta-arrestin cells, luminescence, 90 min; max activation, %; 410,000 tested, 0.58% active; AID 652048; in the data active means max activation above about 30%
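Cells at 1500/well, incubated overnight, then treated with pinned compounds (dopamine as control) for 90 min at 37 degrees C. DiscoveRx reagent added for 30 - 60 minutes at room temperature; luminescence read.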
Numbers stand for hits; . = inactive; ? = inconclusive; / = not tested or not shown; ! = not active in a repeat. Hits are enriched below; roughly 2.9% of the tested compounds scored in any of these assays.

SMILES	a7 integrin act	D3 antag	DRD3 agonist
Cc1ccc(N=C2NC(=O)/C(=C/c3cccnc3)S2)c(C)c1	.	.	.
COc1ccccc1NC(=O)c1cc(-c2ccc(OC)c(OC)c2)nc2ccccc12	.	.	.
CC(C)N=C(NC#N)SCc1ccc(Br)cc1	.	.	.
CC1CCCCN1C(=O)c1cccc(NC2=C(Cl)C(=O)N(Cc3ccccc3)C2=O)c1 (stereo unspecified)	.	.	.
Cc1cc(C)cc(NC(=O)C2CCN(S(=O)(=O)c3cccc4nonc34)CC2)c1	/	/	.
O=C(CCOc1ccccc1)Nc1ccnn1C1CCN(CCc2ccccc2)CC1	.	-52	.
O=C(CN1CCCC1)N1c2ccccc2Sc2ccc(C(F)(F)F)cc21	.	.	.
C=CCN(c1ccccc1)S(=O)(=O)c1cccc(C(=O)NCC(c2ccc(OC)cc2)N2CCCCC2)c1 (stereo unspecified)	.	?	.
COc1cccc(-c2cc(C(=O)Nc3ccn(Cc4ccc(C)cc4)n3)no2)c1	.	.	35!
COC1C(C)=C(C)C(=O)N1Cc1ccccc1 (stereo unspecified)	.	.	.
O=S(=O)(c1ccc(F)cc1)N1CCN(Cc2cc3c(cc2Br)OCCO3)CC1	.	.	.
CCc1nc2sccc2c(=O)[nH]1	.	.	.
CCCCNC(=O)COC(=O)c1c2c(nc3ccccc13)/C(=C\c1cccs1)CC2	.	.	34
OC(COc1ccccc1)CN1CCOCC1 (stereo unspecified)	.	.	.
N#Cc1c(-c2ccccc2)ccn(Cc2cccc(Cl)c2)c1=O	.	.	.
CC(=O)NN1C(=O)c2ccccc2NC1c1cccc([N+](=O)[O-])c1 (stereo unspecified)	.	.	.
COc1cccc2sc3ccc(C#CC4(N)CCCCC4)cc3c(=O)c12	.	.	.
COc1ccc(C(=O)N/N=C(\C)c2ccccn2)cc1OC	.	-54.1	.
Nc1c(C(=O)CSc2nnc(Nc3ccc(F)cc3)s2)c(=O)[nH]c(=O)n1C1CC1	?	.	.
O=C(CN1C(=O)NC2(CCCC2)C1=O)Nc1ccc(Cl)cc1C(F)(F)F	.	.	.
Cc1ccn2c(Nc3ccccc3C)c(-c3ccccn3)nc2c1	.	-59	.
CSc1ccc(CCNC(=O)C2CCCN(S(=O)(=O)N3CCOCC3)C2)cc1 (stereo unspecified)	.	.	.
C=C1CCN([C@@H](CC(C)C)C(=O)NCCCc2ccccc2)S(=O)(=O)c2ccccc21	.	.	.
C=CCN1C[C@H](C(=O)N(CCCN(C)C)C(=O)NCC)C[C@@H]2c3cccc4[nH]cc(c34)C[C@H]21	/	/	67
CN(C)CCNc1oc(-c2ccccc2Cl)nc1S(=O)(=O)c1ccccc1	.	.	.
SMILES	a7 integrin act	D3 antag	DRD3 agonist
Cc1ccc(S(=O)(=O)c2cn(CC(=O)Nc3ccc(Cl)cc3)c3ccc(F)cc3c2=O)cc1C	/	/	.
Cc1cc2ncn(S(=O)(=O)c3ccc(S(=O)(=O)N4CCCCCC4)cc3)c2cc1C	.	.	.
Cc1ccccc1C(c1ncccc1C)N(C)C(=O)C1CCN(CCOc2ccc(Cl)cc2Cl)CC1 (stereo unspecified)	/	.	.
Cc1cc(C(=O)N/N=C/c2ccc([N+](=O)[O-])cc2)c2ccccc2n1	.	.	.
OC(COc1ccc(Cl)cc1)CN1CCN(c2ccccc2)CC1 (stereo unspecified)	.	-87.0	.
Cc1ccc2nc3n(c(=O)c2c1)-c1cc2ccccc2cc1C(=O)NC3CC(C)C (stereo unspecified)	.	.	.
OC(CCCN1CCCCC1)(c1ccccc1)c1ccccc1	/	-100.9	.
CC(=O)CSc1nsc(SCC(C)=O)c1C#N	.	-69	.
Cc1ccc(S(=O)(=O)N2CCC(N3CCN(Cc4ccccc4)C(=O)C3=O)CC2)cc1C	/	/	.
O=C1C(=C(I)I)c2ccccc2-c2ccccc21	.	-99.8	.
CCOC(=O)Cc1csc(NC(=O)CC)n1	.	.	.
COc1cc(-c2nc3cnccn3c2Nc2ccc(C(C)C)cc2)ccc1O	.	.	.
CN(c1ccccc1)S(=O)(=O)c1cccc(NC(=O)CCNC(=O)c2ccc(Cl)cc2)c1	.	.	.
COc1ccc(-c2nc(S(=O)(=O)c3ccccc3)c(NCCCN3CCOCC3)o2)cc1	.	-57	.
CCc1ccc(OC2(C)CCN(Cc3ccccc3OC(F)F)C2)cc1 (stereo unspecified)	/	.	.
COc1ccccc1CCc1nnc(CCC(=O)NCC[C@@H]2C[C@@H]3C=C[C@H]2C3)o1	.	-62	.
COc1ccc(C2/C(=C(/O)c3ccc(Cl)cc3)C(=O)C(=O)N2CCN2CCOCC2)c(OC)c1 (stereo unspecified)	.	.	.
OC(COc1ccccc1)CN1CCCCC1 (stereo unspecified)	.	?	.
Cc1ccc(CN2CCN(C/C(Cl)=C/c3ccccc3)CC2CCO)o1 (stereo unspecified)	.	.	.
O=[N+]([O-])c1c(NCCCO)cc(Sc2nc3ccccc3s2)c2nonc12	.	-89.9	.
CN1CCN(c2ccc(NC(=O)c3ccco3)cc2Cl)CC1	.	.	.
O=C(Nc1cccc(Cl)c1)Nc1nnc([C@@H]2C[C@H](O)[C@@H](CO)O2)s1	/	.	.
COC(=O)[C@@H]1OC(=O)[C@H]2O[C@@]23[C@@]1(C)CC[C@@H]1[C@@]2(C)C=CC(=O)OC(C)(C)[C@@H]2CC(=O)[C@]13C	.	.	46
CCNCCC(=O)N1c2ccccc2Sc2ccc(C(F)(F)F)cc21	.	-69.5	.
CCN(CC(=O)Nc1ccc(NC(C)=O)cc1)C(=O)c1cc2c(s1)CCCC2	.	.	.
SMILES	a7 integrin act	D3 antag	DRD3 agonist
Cc1ccccc1NC1=C/C(=N\S(=O)(=O)c2cccs2)c2ccccc2C1=O	.	-112	.
N=C1C(=O)NC(=O)C1c1ccccc1 (stereo unspecified)	.	.	.
CCCCNC(=O)NC12CC3CC(CC(C3)C1)C2	.	.	.
COc1ccc(C(C(=O)NC2CCCCC2)N(C(=O)CCl)c2cccc(Cl)c2)cc1 (stereo unspecified)	.	.	.
Clc1ccc(CN2CCN(c3ncccn3)CC2)c(Cl)c1	.	.	.
CC1CC(=S)Nc2ccccc2S1 (stereo unspecified)	.	-77	.
CCCN1C2CCCC1CC(NC(=O)c1ccccc1OCC)C2 (stereo unspecified)	.	?	.
O=C(NCc1ccccc1CN1CCCC1)c1ccc(Cl)c(S(=O)(=O)N2CCCC2)c1	.	-50	.
COc1ccc(CNC(=O)[C@H](C)N2C(=O)N3CCc4c([nH]c5ccc(OC)cc45)[C@@]3(C)C2=O)cc1	.	.	.
COc1cccc(Cn2c(C)c(CNC3CCCCC3)c(C(=O)O)c2C)c1	/	/	.
CCC(C)NC(=O)CC(NS(=O)(=O)c1ccc(Cl)cc1)c1ccco1 (stereo unspecified)	.	-53	.
Nc1nc(-c2ccco2)c(-c2ccco2)s1	.	-57.7	.
Cc1ccc(NC(=O)c2nc[nH]c2C(=O)N2CCN(C(=O)OC(C)(C)C)CC2)cc1	.	.	.
COc1cc([N+](=O)[O-])ccc1NC(=O)C1C2C=CC(C2)C1C(=O)O (stereo unspecified)	.	.	.
COc1ccccc1CC(=O)NC12CC3CC(CC(C3)C1)C2	.	.	.

Compound activity (PubChem BioAssay)
